Molecules are shown by their SMILES. Several values for one entry are separate records, joined by “and”; a condition that tells them apart may be missing. Equal values may be shown once. About 37,000 (12%) of roughly 300,000 compounds were called active. The sample holds actives, similar compounds and a random draw of the others, so the mix is not that of the screen. Cut-off read from the data, not from the text of the source: active = max response mostly above about 13% (no sharp cut-off); inactive = mostly below about 14%.

A short description of this assay: Cycloheximide Counterscreen for Small Molecule Inhibitors of Shiga Toxin. Note: read at 38.3 µM for the half of the compounds with a filed dose; 0% is about no effect. To be noted: cell reporter, cycloheximide protein synthesis inhibition counterscreen; active compounds read high. In general terms: A counterscreen serves to expose hits that act by an unwanted route or on another target.
Turning to `COc1cc(C(=O)NC(=S)NCc2ccco2)cc(OC)c1OC`, the max response was 2.82% (inactive).

On to `Cc1n[nH]c(=O)n1-c1ccc(Oc2ccccc2)cc1`, for which the max response is 16.2% (active).

As for `CC(=O)Nc1ccc(C(=O)CSc2nc3ccc(C)cc3[nH]2)cc1`, the max response is 19.9% (active).

For the molecule `O=C(c1ccccc1F)N1CCN(S(=O)(=O)c2ccc(Br)cc2)CC1`, the max response was -10.6% (inactive).

`Cc1nn(-c2ccccc2)c2c1c(C)c(CCC(=O)NCC1CCCO1)c(=O)n2C` (stereo unspecified): the max response is -2.56% (inactive).

As for `Cn1cc(CCC(=O)N2CCCC(C(=O)c3ccc(C(C)(C)C)cc3)C2)cn1` (stereo unspecified), the max response is 7.09% (inactive).

For `COc1ccc(C(=O)N2CCc3cc(OC)c(OC)cc3C2c2cccc([N+](=O)[O-])c2)cc1` (stereo unspecified), the max response was 0.684% (inactive).

For `COc1cc(NC(=O)c2cccs2)ccc1NC(=O)c1ccccc1Cl`, the max response was 28.9% (active).

Regarding `CC(C)(C)c1cc(C(=O)NN)n(Cc2ccc(Cl)cc2Cl)n1`, the max response was -2.75% (inactive).

With `C=CCC1CCC(=O)N2CCCC12` (stereo unspecified), the max response was -5.3% (inactive).

`Nc1nnc(SCn2nnc3ccccc3c2=O)s1`: the max response was 13.9% (inactive).

On to `O=C(Nc1nc2ccc([N+](=O)[O-])cc2s1)c1ccncc1`, for which the max response is 23.5% (active).

With `CN(Cc1ccc(F)cc1)C(=O)COc1ccc2ccccc2c1`, the max response is 20.1% (inactive).

For `COc1ccccc1C(=O)N(C1=NC(C)CS1)c1ccc(Cl)cc1` (stereo unspecified), the max response was -1.66% (inactive).

`Cc1sc2ncn(CC(=O)NCCCC(=O)NCc3ccc(F)cc3)c(=O)c2c1C`: the max response is -1.09% (inactive).

For the molecule `NC(=O)c1oc2ccccc2c1NC(=O)CS(=O)(=O)c1ccccc1`, the max response was 14.9% (inactive).

In the case of `CC(=O)Nc1ccc(S(=O)(=O)Nc2cc(C)cn(Cc3ccc(C)cc3)c2=O)cc1`, the max response was 10.7% (inactive).

Turning to `CC(C(=O)N1CCN(c2ccccc2F)CC1)c1ccc([N+](=O)[O-])cc1` (stereo unspecified), the max response is -0.676% (inactive).

`Cc1ccc(N(C(=O)Cc2cccs2)C(C(=O)NCC2CCCO2)c2ccncc2)cc1` (stereo unspecified): the max response is 30.3% (active).

For the molecule `CCCc1nn2c(=O)cc(CSCC(=O)Nc3cccc(C)c3)nc2s1`, the max response is -2.96% (inactive).

With `COc1ccc([N+](=O)[O-])cc1N(CC(=O)Nc1ccccc1C(=O)N1CCOCC1)S(C)(=O)=O`, the max response was -2.31% (inactive).

Take `C=CCCN(C(Cc1ccccc1)C(=O)OC)S(=O)(=O)c1cc(Br)ccc1Br` (stereo unspecified): the max response is -0.573% (inactive).

On to `CCOC(=O)C1CCN(C(=O)COc2cccc3ccccc23)CC1`, for which the max response was 21.6% (active).

`Cc1nc2cc(NC(=O)NCc3ccccc3)ccc2o1`: the max response is 21.4% (active).

For `COc1cccc(OCc2cc(/C=N/NC(=O)c3nc(Cl)c(Cl)c(N)c3Cl)ccc2OC)c1`, the max response is -1.62% (inactive).

For `CCCCNC(=O)CSc1nc2ccc(NC(=O)CSc3nnc(COc4ccccc4C)n3C)cc2s1`, the max response is 5.25% (inactive).

Regarding `CCCOc1ccc(/C=N/NC(=O)C2CC2)c(OCCC)c1`, the max response was 1.32% (inactive).

As for `Cc1ccc(S(=O)(=O)c2nc(-c3cccs3)oc2NCc2cccnc2)cc1`, the max response was 7.52% (inactive).

With `Oc1cccc(/C=N/Nc2ccc(Cl)nn2)c1O`, the max response was 43.2% (active).

Take `Cc1ccc2nc(-c3cccc(Br)c3)cc(C(=O)Nn3cnnc3)c2c1`: the max response was 7.61% (inactive).

Regarding `CC(=O)OC(C(=O)NCCc1ccccc1)c1cccnc1` (stereo unspecified), the max response is -0.715% (inactive).

For the molecule `CSc1nccc(NC(=O)c2ccc(C(C)(C)C)cc2)n1`, the max response was 38.6% (active).

As to `CSc1ccccc1NC(=O)Cc1ccc(Br)cc1`, the max response was -3.62% (inactive).

As for `COc1cc(NC(=S)N2CCCC(C)C2)c(OC)cc1Cl` (stereo unspecified), the max response was 17.5% (active).

Regarding `O=C(Nc1ccc(Cl)cn1)c1cnn2cccnc12`, the max response is 58.9% (active).

For the molecule `CCS(=O)(=O)N1Cc2ccccc2CC1C(=O)Nc1nc2ccc(F)cc2s1` (stereo unspecified), the max response was 77.8% (active).

Turning to `CCCCc1nn(-c2ccccc2C(F)(F)F)c(=O)n1Cc1ccc(-c2ccccc2S(=O)(=O)NC(=O)c2sccc2C)cc1`, the max response was -3.92% (inactive).

As to `Cc1c(Cl)cccc1NC(=O)CCC(=O)N/N=C/c1ccco1`, the max response is -1.66% (inactive).

`COc1ccc(-c2nn(-c3ccccc3)cc2C(=O)Nc2nccs2)cc1OC`: the max response was -1.49% (inactive).

`O=C(NNC(=S)Nc1ccc(F)cc1)[C@H]1C[C@@H]1c1ccccc1`: the max response was -2.55% (inactive).

On to `Cc1ccc(Cn2c(C)c3cnn(CC(=O)NCc4ccccn4)c(=O)c3c2C)cc1`, for which the max response was -3.46% (inactive).

With `C=CCN1C(=O)C2(OCCCO2)c2cccc(Cl)c21`, the max response was 1.84% (inactive).

Regarding `NC(=O)c1c(NC(=O)CSc2nc(N)cc(=O)[nH]2)sc2c1CCCC2`, the max response is -0.688% (inactive).

In the case of `COc1ccc(CC(=O)c2ccc(O)cc2O)cc1OC`, the max response was 12.9% (active).

Consider `Cc1nonc1C1CCCN1C(=O)c1cc(COc2cccc(C(F)(F)F)c2)on1` (stereo unspecified), for which the max response was 27.6% (active).

For `CCc1ccc(CNC(=O)C2CCN(c3nnc(C)c4c(C)n(-c5ccc(C)cc5)nc34)CC2)cc1`, the max response was -4.27% (inactive).

For the molecule `O=C(Cc1ccccc1)Nc1cccc(NC(=O)c2ccccc2)c1`, the max response was -0.775% (inactive).

In the case of `CCCC(=O)n1nc(-c2ccccc2)nc1N`, the max response was -1.34% (inactive).

`CCOc1ccc(C(C(=O)NC2CCCC2)N(C(=O)c2snc(C(N)=O)c2N)C2CCCC2)cc1` (stereo unspecified): the max response was -3% (inactive).

For `COc1ccc(OCC(=O)Nc2nnc(-c3ccco3)s2)cc1`, the max response is -4.11% (inactive).

`O=S(=O)(Nc1ccccc1Br)c1cccs1`: the max response is -5.92% (inactive).

Consider `COc1ccc([N+](=O)[O-])cc1N(CC(O)CN(CC(C)C)CC(C)C)S(=O)(=O)c1ccc(C)cc1` (stereo unspecified), for which the max response is 9.04% (inactive).

As for `N#CC1=C(N)Oc2c(c(=O)oc3ccccc23)C1c1ccccc1OC(=O)c1cccs1` (stereo unspecified), the max response was 1.47% (inactive).

As to `COc1cccc(C2c3[nH]c4ccccc4c3CCN2Cc2cccc(C)n2)c1` (stereo unspecified), the max response was -0.212% (inactive).

As for `COc1cc(/C=C2\CCCc3c2nc2ccccc2c3C(=O)O)cc(Cl)c1O`, the max response is 4.53% (inactive).

Turning to `CC(C)CC(=O)Nc1nnc(S(=O)(=O)N(C)c2ccc(Cl)cc2)s1`, the max response was -2.39% (inactive).

On to `CCOc1ccc(CNC(=O)C2CCCN(c3nnc(C)c4c(C)n(-c5ccccc5)nc34)C2)cc1` (stereo unspecified), for which the max response is -1.93% (inactive).

As to `COc1ccc(/C=C2/C(=O)OCc3cc(OC)c(OC)cc32)c(OC)c1`, the max response is -1.45% (inactive).

`O=C(O)c1ccc(N/N=C/c2cn(-c3ccccc3)nc2-c2cccs2)cc1`: the max response is 14.7% (inactive).

Regarding `CSc1ccc(S(=O)(=O)N2CCC(C(=O)NCCc3ccccc3)CC2)cc1`, the max response was 0.47% (inactive).

On to `CC(=O)c1sc(NC(=O)CCCOc2ccccc2C)nc1C`, for which the max response was 1.03% (inactive).

With `c1cc(-c2nn[nH]n2)ccc1CN1CCCCC1`, the max response is -1.37% (inactive).

Consider `O=S(=O)(Nc1ccc(Cl)cn1)c1cnc(Cl)c(Br)c1`, for which the max response is -1.38% (inactive).

On to `CCN(CC)CCC(c1ccc2c(c1)OCO2)c1c(OC)cc(OC)c2c(-c3ccccc3)cc(=O)oc12` (stereo unspecified), for which the max response was -5.1% (inactive) and -16.4% (inactive).

Regarding `Cc1nc2cc(NCc3cccs3)ccc2n1C`, the max response is 51.1% (active).

Regarding `CC(=O)Nc1ccc(NC(=O)[C@@H](NC(=O)c2cccc(C)c2)C(C)C)cc1`, the max response is -5.14% (inactive).

Consider `O=C(/C=C/c1ccco1)NC(=S)Nc1ccccc1Br`, for which the max response is 21% (active).

With `Cc1scc(C(=O)NNC(=S)NCc2ccccc2)c1C`, the max response was -0.644% (inactive).

In the case of `Cc1ccc(CSCCNC(=O)CN(c2ccc(F)cc2)S(C)(=O)=O)cc1`, the max response is -2.68% (inactive).

`CCNC(=S)N(CCN(CC)CC)Cc1cc2cc3c(cc2[nH]c1=O)OCCO3`: the max response was -0.726% (inactive).

With `COc1ccc(C2=NS(=O)(=O)N(C)C(C(=O)N(C)Cc3ccccc3)=C2)cc1`, the max response was -2.93% (inactive).

Consider `CN(C(=O)CSc1nnc(-c2n[nH]c3ccccc23)o1)c1ccccc1`, for which the max response is 15.1% (active).

On to `O=C(NC(=S)Nc1cccc(-c2ccc(CO)o2)c1)c1cccs1`, for which the max response is 12.5% (inactive).

Take `CC1(C(=O)N/N=C/c2cc3c(cc2Br)OCO3)CC1(Br)Br` (stereo unspecified): the max response was 4.29% (inactive).

In the case of `O=C(NC1CCN(C(=S)Nc2ccc(Cl)cc2)CC1)C1CCCCC1`, the max response is -3.84% (inactive).

As for `CS(=O)(=O)N(CC(=O)N1CCCCCC1)c1cccc(Cl)c1Cl`, the max response is -2.66% (inactive).

As for `CCOc1ccc2nc(/N=C/c3nc(-c4ccccc4)oc3O)sc2c1`, the max response is -1.31% (inactive).

Take `Nc1ccccc1C(=O)NC1CCCCNC1=O` (stereo unspecified): the max response is -3.17% (inactive).

Take `COCCNC(=O)c1ccc2c(c1)ncn2-c1ccc(C)c(Cl)c1`: the max response is -2.44% (inactive).

Regarding `CC(C)Oc1ccc(CC(=O)NNC(=S)Nc2ccc(Br)cc2)cc1`, the max response was -3.17% (inactive).

As for `O=C(Nc1cc(N2CCOCC2)ncn1)NC1(C(F)(F)F)Oc2ccc(Cl)cc2O1` (stereo unspecified), the max response is 45.4% (active).

`CCn1c(CNC(=O)c2cc(OC)c(OC)c(OC)c2)cc2cc(C)ccc21`: the max response is -0.507% (inactive).

Consider `O=C(N/N=C/c1ccc(OCc2ccccc2)cc1)c1ccc(O)cc1`, for which the max response was 18.7% (inactive).

For `COC(=O)Cn1nc(-c2ccccc2)c2cc(Cl)ccc21`, the max response is -2.04% (inactive).

Take `COC(c1ccccc1)(c1ccccc1)C(Oc1nc(C)cc(C)n1)C(=O)O` (stereo unspecified): the max response is -1.54% (inactive).

As for `Cc1cccc(S(=O)(=O)CC(=O)Nc2nc(-c3ccccc3)cs2)c1`, the max response was -5.29% (inactive).

As to `COc1ccc(CN(C)C(C)C(=O)NC2CCCc3ccccc32)cc1` (stereo unspecified), the max response was 4.63% (inactive).

For the molecule `COc1cc(OC)cc(C(=O)OCC(=O)Nc2sccc2C(N)=O)c1`, the max response is 16.2% (active).

Consider `O=C(C1CCCO1)N1CCN(S(=O)(=O)c2ccc(Br)cc2)CC1` (stereo unspecified), for which the max response was -1.38% (inactive).

Consider `CCOc1ccc(N=Cc2c(O)n(-c3cccc(C)n3)c(=O)c3ccccc23)cc1`, for which the max response is 9.6% (inactive).

`Cc1cc(OCCN2CCCC2)cc(C(C)C)c1`: the max response is -2.45% (inactive).

On to `N#Cc1ccc(Cn2cc(C(=O)c3ccco3)c3ccccc32)cc1`, for which the max response is 21.7% (inactive).

As for `CC(=O)C1=C(O)C(=O)N(c2cccnc2)C1c1ccc([N+](=O)[O-])cc1` (stereo unspecified), the max response is -2.81% (inactive).

Turning to `Cc1ccc(NC(=S)Nc2ncccc2C)c(C)c1`, the max response was 42.7% (active).

On to `COc1ccc(C(=O)Nc2ncc3c(n2)-c2ccccc2CC3)cc1`, for which the max response was 1.82% (inactive).

Regarding `CC(=O)Nc1ccc(S(=O)(=O)N2CCC(NC(=O)c3ccccc3)CC2)cc1`, the max response is -2% (inactive).
